About 7,900 targets were measured; listed, in parts, are those with a hit and a random draw of the rest. About 0.6% of all pairs of compound and target were hits. Values without a mark were called inactive.
What was measured:
Experiment in all cases: log2 fold change, soluble protein after heating vs DMSO (PISA); higher = thermal stabilisation; K562 cells, 10 uM, 30 min; active = over 0.2 and 3.5 SD of the protein, either way, in both replicates (recomputed)
[1] = compound: Cc1sc2c(c1C)C(c1ccc(Cl)cc1)=N[C@@H](CC(=O)OC(C)(C)C)c1nnc(C)n1-2
How it was run: (§1)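 K562 cells at 2×10^6 cells/mL were treated for 30 min with 10 μM compound, and aliquots were heated for 3 min over 48°C-58°C before pooling. Extraction used PBS with 0.5% NP-40 at 4°C, and soluble protein was the supernatant after 21,000xg for 90 min, measured by TMTpro 16plex LC-MS/MS with channel sums equalised. Thermal stability values, relative to control samples and from duplicates, are log2 fold changes.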

[2] = compound: CC1=C(SC2=C1C(=N[C@H](C3=NN=C(N32)C)CC(=O)N)C4=CC=C(C=C4)Cl)C
How it was run: as §1

[3] = compound: c1ccc([C@@H]2C[C@H]2NC2CCNCC2)cc1
How it was run: as §1

[4] = compound: CC1=C2C(=CC=C1)N=C(N(C2=O)C3=CC=CC=C3C)CN4C=NC5=C(N=CN=C54)N
How it was run: as §1

[5] = compound: C1=CC=C(C=C1)[C@H](COC2=CC3=C(C=C2)NC(=O)N3)NC(=O)C4=CC=CN(C4=O)CC5=CC(=C(C=C5)F)F
How it was run: as §1

Chain of UniProt P24592 (P24592 whole entry, looked up): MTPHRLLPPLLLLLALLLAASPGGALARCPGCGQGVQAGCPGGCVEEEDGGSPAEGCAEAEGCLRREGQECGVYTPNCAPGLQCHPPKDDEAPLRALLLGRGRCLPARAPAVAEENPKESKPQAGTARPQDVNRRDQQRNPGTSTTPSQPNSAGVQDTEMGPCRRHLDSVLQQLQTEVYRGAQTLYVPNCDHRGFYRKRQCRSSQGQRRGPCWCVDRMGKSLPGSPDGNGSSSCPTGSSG
Chain of UniProt P55082 (P55082 whole entry, looked up): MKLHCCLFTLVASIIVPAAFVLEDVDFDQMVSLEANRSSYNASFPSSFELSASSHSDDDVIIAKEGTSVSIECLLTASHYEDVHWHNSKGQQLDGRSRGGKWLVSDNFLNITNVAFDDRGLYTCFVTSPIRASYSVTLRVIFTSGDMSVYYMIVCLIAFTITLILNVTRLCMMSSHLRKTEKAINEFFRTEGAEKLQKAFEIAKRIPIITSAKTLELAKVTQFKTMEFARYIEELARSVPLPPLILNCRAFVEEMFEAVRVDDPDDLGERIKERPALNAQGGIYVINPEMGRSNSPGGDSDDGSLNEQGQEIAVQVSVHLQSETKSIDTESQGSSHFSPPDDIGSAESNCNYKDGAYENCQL
Chain of UniProt Q9Y5V3 (Q9Y5V3 whole entry, looked up): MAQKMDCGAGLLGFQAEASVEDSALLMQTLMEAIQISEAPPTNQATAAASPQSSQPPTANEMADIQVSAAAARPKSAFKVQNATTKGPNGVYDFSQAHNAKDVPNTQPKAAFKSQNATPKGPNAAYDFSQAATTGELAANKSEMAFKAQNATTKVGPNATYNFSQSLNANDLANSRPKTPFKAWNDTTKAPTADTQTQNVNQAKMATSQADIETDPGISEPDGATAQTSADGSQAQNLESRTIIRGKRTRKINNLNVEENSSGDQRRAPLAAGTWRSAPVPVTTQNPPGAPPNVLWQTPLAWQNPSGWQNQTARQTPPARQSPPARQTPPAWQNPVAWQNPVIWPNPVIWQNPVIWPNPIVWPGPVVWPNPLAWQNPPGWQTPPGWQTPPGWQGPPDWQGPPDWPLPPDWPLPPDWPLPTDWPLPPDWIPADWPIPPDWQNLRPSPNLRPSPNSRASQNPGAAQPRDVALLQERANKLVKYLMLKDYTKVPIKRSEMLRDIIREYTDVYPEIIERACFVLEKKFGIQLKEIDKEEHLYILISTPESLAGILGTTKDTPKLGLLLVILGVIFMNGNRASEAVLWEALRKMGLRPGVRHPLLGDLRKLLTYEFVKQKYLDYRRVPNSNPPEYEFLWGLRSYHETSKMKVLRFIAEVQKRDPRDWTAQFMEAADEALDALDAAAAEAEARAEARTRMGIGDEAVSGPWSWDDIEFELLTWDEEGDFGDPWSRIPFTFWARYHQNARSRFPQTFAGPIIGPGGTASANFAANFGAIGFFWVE
Chain of UniProt Q8WYH8 (Q8WYH8 whole entry, looked up): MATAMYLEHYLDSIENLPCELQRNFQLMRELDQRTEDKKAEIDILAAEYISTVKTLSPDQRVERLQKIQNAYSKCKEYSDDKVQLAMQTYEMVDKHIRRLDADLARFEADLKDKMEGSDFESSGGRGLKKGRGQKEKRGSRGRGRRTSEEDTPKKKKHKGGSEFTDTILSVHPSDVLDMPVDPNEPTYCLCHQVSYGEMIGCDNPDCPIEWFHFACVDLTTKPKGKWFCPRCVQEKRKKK
Chain of UniProt Q08334 (Q08334 whole entry, looked up): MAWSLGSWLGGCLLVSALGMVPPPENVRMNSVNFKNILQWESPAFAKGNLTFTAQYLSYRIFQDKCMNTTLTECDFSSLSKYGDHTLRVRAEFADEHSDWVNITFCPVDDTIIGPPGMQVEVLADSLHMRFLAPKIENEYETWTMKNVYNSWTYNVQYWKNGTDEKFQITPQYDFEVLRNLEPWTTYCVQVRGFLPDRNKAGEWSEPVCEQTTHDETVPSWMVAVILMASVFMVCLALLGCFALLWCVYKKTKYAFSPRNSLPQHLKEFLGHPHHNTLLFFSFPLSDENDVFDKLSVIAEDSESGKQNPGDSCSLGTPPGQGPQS
Chain of UniProt Q6NUT3 (Q6NUT3 whole entry, looked up): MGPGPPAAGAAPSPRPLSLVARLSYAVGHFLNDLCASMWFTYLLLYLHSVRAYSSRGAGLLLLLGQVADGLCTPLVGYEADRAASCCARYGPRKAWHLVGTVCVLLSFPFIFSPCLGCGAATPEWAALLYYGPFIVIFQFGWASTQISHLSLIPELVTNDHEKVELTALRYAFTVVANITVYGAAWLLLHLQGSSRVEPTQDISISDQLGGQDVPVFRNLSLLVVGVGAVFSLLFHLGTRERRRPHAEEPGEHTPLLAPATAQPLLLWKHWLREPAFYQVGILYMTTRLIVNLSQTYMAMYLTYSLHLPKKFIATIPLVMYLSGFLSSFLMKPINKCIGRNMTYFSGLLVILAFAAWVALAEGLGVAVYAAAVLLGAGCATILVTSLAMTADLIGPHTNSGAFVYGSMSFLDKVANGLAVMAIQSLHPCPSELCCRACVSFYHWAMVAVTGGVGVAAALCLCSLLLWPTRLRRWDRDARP
Chain of UniProt O60291 (O60291 whole entry, looked up): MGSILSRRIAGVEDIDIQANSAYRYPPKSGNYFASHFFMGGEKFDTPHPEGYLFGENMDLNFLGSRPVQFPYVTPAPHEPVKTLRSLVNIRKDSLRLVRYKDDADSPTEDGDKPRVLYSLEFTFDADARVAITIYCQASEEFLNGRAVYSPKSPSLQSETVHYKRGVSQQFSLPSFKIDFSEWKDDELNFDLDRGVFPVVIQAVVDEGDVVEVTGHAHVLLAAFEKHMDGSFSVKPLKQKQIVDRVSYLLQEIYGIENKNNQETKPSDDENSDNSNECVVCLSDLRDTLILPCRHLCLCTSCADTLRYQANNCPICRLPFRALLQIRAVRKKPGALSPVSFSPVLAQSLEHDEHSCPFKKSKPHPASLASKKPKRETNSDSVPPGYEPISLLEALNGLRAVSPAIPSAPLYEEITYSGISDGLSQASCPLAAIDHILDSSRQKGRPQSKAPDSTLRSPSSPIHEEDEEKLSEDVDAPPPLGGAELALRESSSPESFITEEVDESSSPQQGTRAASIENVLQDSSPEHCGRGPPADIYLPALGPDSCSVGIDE
Chain of UniProt Q86X29 (Q86X29 whole entry, looked up): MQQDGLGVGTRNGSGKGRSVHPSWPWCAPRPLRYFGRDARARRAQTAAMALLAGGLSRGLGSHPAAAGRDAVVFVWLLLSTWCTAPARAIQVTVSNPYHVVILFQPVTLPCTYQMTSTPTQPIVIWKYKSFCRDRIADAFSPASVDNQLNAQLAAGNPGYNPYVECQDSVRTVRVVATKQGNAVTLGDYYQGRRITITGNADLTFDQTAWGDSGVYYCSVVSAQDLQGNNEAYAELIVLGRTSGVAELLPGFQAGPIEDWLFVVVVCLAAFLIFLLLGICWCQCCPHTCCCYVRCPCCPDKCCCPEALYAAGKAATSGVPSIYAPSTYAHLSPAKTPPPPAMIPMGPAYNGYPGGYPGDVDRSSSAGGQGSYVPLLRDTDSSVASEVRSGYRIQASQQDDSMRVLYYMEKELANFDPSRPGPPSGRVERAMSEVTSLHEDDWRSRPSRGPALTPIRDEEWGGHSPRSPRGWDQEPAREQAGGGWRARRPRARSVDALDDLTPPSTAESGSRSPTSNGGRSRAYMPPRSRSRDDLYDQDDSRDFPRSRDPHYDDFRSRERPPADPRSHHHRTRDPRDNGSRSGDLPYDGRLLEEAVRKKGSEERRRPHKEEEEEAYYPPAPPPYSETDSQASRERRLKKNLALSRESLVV
Chain of UniProt Q9UPY8 (Q9UPY8 whole entry, looked up): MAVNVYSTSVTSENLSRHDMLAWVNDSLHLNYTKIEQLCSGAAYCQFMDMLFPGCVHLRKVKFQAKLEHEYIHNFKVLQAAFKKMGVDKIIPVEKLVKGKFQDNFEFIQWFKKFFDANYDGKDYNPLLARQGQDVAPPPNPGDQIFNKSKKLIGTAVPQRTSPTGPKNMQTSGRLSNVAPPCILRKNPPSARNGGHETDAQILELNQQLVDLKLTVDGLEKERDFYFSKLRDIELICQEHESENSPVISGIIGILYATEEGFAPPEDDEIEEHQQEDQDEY
Chain of UniProt P51884 (P51884 whole entry, looked up): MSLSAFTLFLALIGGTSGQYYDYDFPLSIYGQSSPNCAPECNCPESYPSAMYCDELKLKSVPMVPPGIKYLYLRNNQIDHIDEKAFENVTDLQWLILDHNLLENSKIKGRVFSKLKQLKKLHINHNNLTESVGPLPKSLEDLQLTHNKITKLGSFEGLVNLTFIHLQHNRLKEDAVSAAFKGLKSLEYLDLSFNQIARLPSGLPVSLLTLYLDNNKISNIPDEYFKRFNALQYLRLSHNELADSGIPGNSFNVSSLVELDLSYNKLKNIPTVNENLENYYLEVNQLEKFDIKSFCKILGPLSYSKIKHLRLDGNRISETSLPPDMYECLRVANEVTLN
Chain of UniProt O95279 (O95279 whole entry, looked up): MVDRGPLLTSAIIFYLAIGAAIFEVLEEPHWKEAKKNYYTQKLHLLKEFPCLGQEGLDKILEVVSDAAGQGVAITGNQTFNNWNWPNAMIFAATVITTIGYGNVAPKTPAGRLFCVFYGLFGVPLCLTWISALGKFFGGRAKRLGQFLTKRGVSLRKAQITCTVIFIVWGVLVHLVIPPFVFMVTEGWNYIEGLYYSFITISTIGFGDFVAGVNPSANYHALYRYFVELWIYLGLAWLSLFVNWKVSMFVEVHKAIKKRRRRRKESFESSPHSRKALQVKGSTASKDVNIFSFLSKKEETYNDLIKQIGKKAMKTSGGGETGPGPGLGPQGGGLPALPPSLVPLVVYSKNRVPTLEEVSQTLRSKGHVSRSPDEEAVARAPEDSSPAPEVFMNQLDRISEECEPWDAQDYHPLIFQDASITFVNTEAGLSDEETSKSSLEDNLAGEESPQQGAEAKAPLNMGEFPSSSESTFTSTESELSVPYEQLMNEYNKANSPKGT
Chain of UniProt O15243 (O15243 whole entry, looked up): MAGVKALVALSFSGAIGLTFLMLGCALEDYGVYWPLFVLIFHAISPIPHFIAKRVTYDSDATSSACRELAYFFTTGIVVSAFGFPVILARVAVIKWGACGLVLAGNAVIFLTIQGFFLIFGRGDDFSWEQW

Target	log2 fold change [1]	log2 fold change [2]	log2 fold change [3]	log2 fold change [4]	log2 fold change [5]
LMNA isoform 2 (UniProt P02545)	-0.033	–	–	–	–
LEPROT (UniProt O15243)	-0.235	-0.022	0.112	–	–
ITPRID2 (UniProt P28290)	–	–	–	0.106	–
MFSD12 isoform 3 (UniProt Q6NUT3)	-0.129	0.026	0.135	–	–
MAGED1 isoform 2 (UniProt Q9Y5V3)	–	0.031	-0.01	0.148	–
MFAP3 (UniProt P55082)	-0.155	–	–	0.25	0.007
LSR isoform 3 (UniProt Q86X29)	-0.067	-0.073	-0.101	–	–
MAN2B2 (UniProt Q9Y2E5)	0.074	–	–	0.096	0.097
MAPRE3 isoform 2 (UniProt Q9UPY8)	0.279	0.033	0.017	–	–
LRBA, A0A494BZW2	0.113	0.048	0.014	–	0.002
IGFBP6 (UniProt P24592)	–	0.018	0.01	0.011	–
KCNK5 (UniProt O95279)	–	0.114	-0.054	–	-0.028
MAPK11 (UniProt Q15759)	-0.014	–	–	–	–
KIZ (UniProt Q2M2Z5)	–	-0.082	0.453	–	–
MAP4K4 isoform 6 (UniProt O95819)	-0.037	0.177	0.076	0.049	–
LRRFIP1 isoform 4 (UniProt Q32MZ4)	–	-0.204	0.009	–	–

Target	log2 fold change [1]	log2 fold change [2]	log2 fold change [3]	log2 fold change [4]	log2 fold change [5]
MAML1 (UniProt Q92585)	–	0.018	0.077	0.15	–
MGRN1 isoform 2 (UniProt O60291)	0.036	-0.004	0.086	–	-0.088
LUM (UniProt P51884)	0.144	-0.05	0.143	0.087	–
LSR (UniProt M0QZL9)	–	–	–	0.054	–
LYN isoform 2 (UniProt P07948)	–	0.018	0.033	-0.097	–
MAP2K5 (UniProt Q13163)	–	0.053	-0.034	–	–
IKZF1 (UniProt R9R4D9)	0.039	0.08	-0.159	–	–
MED12 isoform 2 (UniProt Q93074)	-0.434	–	–	–	-0.002
ING5 (UniProt Q8WYH8)	0.036	0.051	-0.037	–	–
KIF1B isoform 3 (UniProt O60333)	–	–	–	-0.246	–
IL10RB (UniProt Q08334)	0.029	–	–	-0.149	-0.081
LRRCC1 (UniProt Q9C099)	0.046	–	–	–	–
MELK (UniProt Q14680)	0.197	-0.057	-0.057	–	0.044
MCOLN3 (UniProt Q8TDD5)	0.039	–	–	–	-0.075
IP6K1 (UniProt Q92551)	0.194	0.059	-0.135	–	0.053
MAP3K20 isoform 2 (UniProt Q9NYL2)	-0.033	–	–	–	–

From the supplement of paper PMC10849652
